Measured values taken from PubChem BioAssay.
Records with an inconclusive call do not appear. Active and inactive are the calls of the source.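 How the source made its calls, unless noted: active means normalized viability below 100% at a tested concentration; inactive means the rest.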

What was measured:
[1] = growth inhibition, MDA-MB-436, cell-based, BGB or cisplatin combos, synergistic combos for chromothripsis tumors (AID 1671458); conditions: MDA-MB-436 breast carcinoma growth inhibition, drug combinations, stronger effect = higher value;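 further: cells exposed for 96 hours; 0% = vehicle DMSO and 100% = killing by high DMSO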
[2] = BT084 cell growth, single and combined drugs, ICGC_MB145, cisplatin and BGB IC40 combos (AID 1671461; in the data active means inhibition above about 80%;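 further: cells exposed to drugs for 96 hours; 0% = vehicle DMSO and 100% = high DMSO full killing control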); conditions: BT084 medulloblastoma cells, drug combinations, stronger effect = higher value
[3] = RCMB18 cell growth, single agent and combined, cisplatin and BGB IC40 combos (AID 1671462; in the data active means inhibition above about 80%;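 further: cells exposed to compound for four days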); conditions: RCMB18 medulloblastoma cells, stronger effect = higher value
[4] = CRL1545 cell growth, single agent and combined, cisplatin and BGB IC20 combos (AID 1671464; in the data active means inhibition above about 80%;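 further: cells exposed to compound for 96 hours before readout; 0% = vehicle DMSO and 100% = high DMSO killing control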); conditions: CRL1545 osteosarcoma cells, stronger effect = higher value
[5] = viability loss in pontine glioma line – cell-based, JHH-DIPG-1, MIPE4.0, CellTiter-Glo, qHTS, dose response (AID 1347062; cut-off not given, nearly all actives have AC50 up to about 27 µM;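 on AC50: cells exposed to compound for two days before readout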); conditions: JHH-DIPG-1 viability, CellTiter-Glo ATP luminescence
[6] = viability loss in pontine glioma line – cell-based, SU-DIPG-IV, MIPE4.0, CellTiter-Glo, qHTS, dose response (AID 1347063; cut-off not given, nearly all actives have AC50 up to about 30 µM;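 further: compound exposure lasted 48 hours before the viability readout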); conditions: CellTiter-Glo ATP luminescence
[7] = growth inhibition of DIPG cells – cell-based, MIPE4.0 library, CellTiter-Glo luminescence, qHTS (AID 1347066; cut-off not given, nearly all actives have AC50 up to about 30 µM;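 further: cells exposed to compound for 48 hours before readout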); conditions: SU-DIPG-VI viability, CellTiter-Glo ATP luminescence
[8] = JHH-DIPG-1 glioma cell viability, MIPE5.0 library, CellTiter-Glo luminescence, qHTS (AID 1347067; cut-off not given, nearly all actives have AC50 up to about 26 µM;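 further: cells exposed to compound for 48 hours before readout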); conditions: JHH-DIPG-1 glioma viability, CellTiter-Glo ATP luminescence
[9] = growth inhibition of DIPG cells – cell-based, MIPE5.0 library, qHTS (AID 1347068; cut-off not given, nearly all actives have IC50 up to about 30 µM;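 on IC50: cells exposed to compound for 48 hours before viability readout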); conditions: SU-DIPG-XXV viability
[10] = viability loss with induced miR-34 in A549 – imaging, A549 dox-inducible miR-34, nuclei and caspase counts, primary screen (AID 1347080;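 active means compounds whose cell count with miR-34 switched on is under 0.7 times the count with it off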); conditions: A549 miR-34 inducible, Hoechst nuclei count, 48 h
[11] = MELAS cybrid and Rieske KO viability enhancers – cell-based, MELAS cybrids, Rieske KO mouse fibroblasts, CellTiter-Glo, primary screen (AID 1508586;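 active means mean z-score across replicates of 1.96 or higher in either the MELAS or the Rieske mutant cell line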;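 further: z relative to plate mean and SD of compound and empty wells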); conditions: low glucose
[12] = drug combination growth inhibition, ovarian cancer – cell-based, oncology-focused library, rucaparib conditional, profiling panel (AID 1508598); conditions: patient-derived ovarian cancer cells, CellTiter-Glo viability, 144 h, stronger effect = lower value
[13] = viability loss in pontine glioma line – cell-based, SU-DIPG-XXV, MIPE5.0, CellTiter-Glo, qHTS, dose response (AID 1347065; cut-off not given, nearly all actives have AC50 up to about 26 µM;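 further: cells exposed to compound for 48 hours before ATP readout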); conditions: CellTiter-Glo ATP luminescence
[14] = stronger effect = lower value, cell number ratio, induced over uninduced
[15] = measured here: relative caspase fold change +Dox/-Dox
[16] = measured here: total cells with miR-34 induction, stronger effect = lower value
[17] = measured here: total cells without miR-34 induction
[18] = MELAS cybrid survival, CellTiter-Glo 48 h, stronger effect = higher value
[19] = Rieske KO mouse fibroblast survival, CellTiter-Glo 72 h

Work on Cc1cn([C@@H]2O[C@H](CO)[C@@H](O)[C@@H]2F)c(=O)[nH]c1=O yielded an inhibition ([1]; measured here: BGB combination, at 0.5 µM) of -21.7%, an inhibition ([1]; measured here: BGB combination, at 5 µM) of -19.5% and an inhibition ([1]; measured here: cisplatin combination, at 0.5 µM) of -37.4%. The inhibition ([1]; measured here: cisplatin combination, at 5 µM) was -37%, the inhibition ([2]; at 0.5 µM) was -12.8% (inactive) and the inhibition ([2]; cisplatin combination, at 0.5 µM) was 3.7%. For the same molecule, the inhibition ([2]; cisplatin combination, at 5 µM) was -127%, the inhibition ([2]; measured here: BGB IC40 combination 0.05 uM, at 0.05 µM) was -18.9% and the inhibition ([2]; single agent, at 5 µM) was -21.7%. The inhibition ([3]; at 0.5 µM) was -23.1% (inactive), the inhibition ([3]; cisplatin combo, at 5 µM) was -15.5% and the inhibition ([3]; measured here: BGB IC40 combination, at 0.05 µM) was -13.9%. The inhibition ([3]; measured here: combination with cisplatin, at 0.5 µM) was -19%, the inhibition ([3]; single agent, at 5 µM) was -12.7% and the inhibition ([4]; at 0.5 µM) was 12.7% (inactive). It also gave an inhibition ([4]; measured here: with BGB IC20 combination, at 0.5 µM) of 6.33%, an inhibition ([4]; measured here: with cisplatin IC20 combination, at 0.5 µM) of 14.6% and an inhibition ([4]; single agent, at 0.05 µM) of -20.4%. For the same molecule, the inhibition ([4]; single agent, at 5 µM) was 5.83%.
In the case of COc1cc(OC)cc(-c2ccc3ncc4ccc(=O)n(-c5ccc(N6CCNCC6)c(C(F)(F)F)c5)c4c3c2)c1, the AC50 [5] is reported as 16.6 µM (active), the AC50 [6] is reported as 2.64 µM (active) and the AC50 [7] is reported as 13.2 µM (active).
With CC(=O)NC(C)c1ccc(Oc2ccc(OC(C)C)cc2)cc1 (stereo not given) the outcome [5] was “inactive” and the outcome [7] was “inactive”.
For CCOc1cc(N2CCC(O)CC2)ccc1Nc1ncc2c(n1)N(C)c1ccccc1C(=O)N2C, the AC50 [5] was 7.43 µM (active), the outcome [7] was “inactive” and the AC50 [8] was 20.9 µM (active). The IC50 [9] was 18.6 µM (active), the fold change [10, 14] was 0.886 (inactive) and the fold change [10, 15] was 0.548. The cell count [10, 16] was 6240, the cell count [10, 17] was 7040 and the z-score [11, 18] was -0.56 (inactive). The z-score [11, 19] was -1.56, the viability ([12]; at 0.000305 µM, OCI-C5x cells, with rucaparib 10 µM, 100% = cells with rucaparib alone) was 123% (inactive) and the viability ([12]; at 0.000305 µM, OCI-C5x cells, without rucaparib) was 120% (inactive). For the same molecule, the viability ([12]; at 0.000305 µM, OCI-P5x cells, with rucaparib 20 µM, 100% = cells with rucaparib alone) was 94.3% (active), the viability ([12]; at 0.000305 µM, OCI-P5x cells, without rucaparib) was 101% (inactive) and the viability ([12]; at 0.00122 µM, OCI-C5x cells, with rucaparib 10 µM, 100% = cells with rucaparib alone) was 122% (inactive). For the same molecule, the viability ([12]; at 0.00122 µM, OCI-C5x cells, without rucaparib) was 109% (inactive), the viability ([12]; at 0.00122 µM, OCI-P5x cells, with rucaparib 20 µM, 100% = cells with rucaparib alone) was 99.4% (active) and the viability ([12]; at 0.00122 µM, OCI-P5x cells, without rucaparib) was 105% (inactive). The viability ([12]; at 0.00488 µM, OCI-C5x cells, with rucaparib 10 µM, 100% = cells with rucaparib alone) was 119% (inactive), the viability ([12]; at 0.00488 µM, OCI-C5x cells, without rucaparib) was 112% (inactive) and the viability ([12]; at 0.00488 µM, OCI-P5x cells, with rucaparib 20 µM, 100% = cells with rucaparib alone) was 91.8% (active). For the same molecule, the viability ([12]; at 0.00488 µM, OCI-P5x cells, without rucaparib) was 102% (inactive), the viability ([12]; at 0.0195 µM, OCI-C5x cells, with rucaparib 10 µM, 100% = cells with rucaparib alone) was 124% (inactive) and the viability ([12]; at 0.0195 µM, OCI-C5x cells, without rucaparib) was 117% (inactive). The viability ([12]; at 0.0195 µM, OCI-P5x cells, with rucaparib 20 µM, 100% = cells with rucaparib alone) was 94% (active), the viability ([12]; at 0.0195 µM, OCI-P5x cells, without rucaparib) was 99.5% (active) and the viability ([12]; at 0.0781 µM, OCI-C5x cells, with rucaparib 10 µM, 100% = cells with rucaparib alone) was 131% (inactive). The viability ([12]; at 0.0781 µM, OCI-C5x cells, without rucaparib) was 124% (inactive), the viability ([12]; at 0.0781 µM, OCI-P5x cells, with rucaparib 20 µM, 100% = cells with rucaparib alone) was 96.6% (active) and the viability ([12]; at 0.0781 µM, OCI-P5x cells, without rucaparib) was 108% (inactive). For the same molecule, the viability ([12]; at 0.313 µM, OCI-C5x cells, with rucaparib 10 µM, 100% = cells with rucaparib alone) was 109% (inactive), the viability ([12]; at 0.313 µM, OCI-C5x cells, without rucaparib) was 131% (inactive) and the viability ([12]; at 0.313 µM, OCI-P5x cells, with rucaparib 20 µM, 100% = cells with rucaparib alone) was 88.3% (active). The viability ([12]; at 0.313 µM, OCI-P5x cells, without rucaparib) was 95.6% (active), the viability ([12]; at 1.25 µM, OCI-C5x cells, with rucaparib 10 µM, 100% = cells with rucaparib alone) was 101% (inactive) and the viability ([12]; at 1.25 µM, OCI-C5x cells, without rucaparib) was 121% (inactive). The viability ([12]; at 1.25 µM, OCI-P5x cells, with rucaparib 20 µM, 100% = cells with rucaparib alone) was 84.7% (active), the viability ([12]; at 1.25 µM, OCI-P5x cells, without rucaparib) was 90.7% (active) and the viability ([12]; at 5 µM, OCI-C5x cells, with rucaparib 10 µM, 100% = cells with rucaparib alone) was 85.7% (active). For the same molecule, the viability ([12]; at 5 µM, OCI-C5x cells, without rucaparib) was 119% (inactive), the viability ([12]; at 5 µM, OCI-P5x cells, with rucaparib 20 µM, 100% = cells with rucaparib alone) was 35.5% (active) and the viability ([12]; at 5 µM, OCI-P5x cells, without rucaparib) was 75.3% (active).
With COc1cc(C(=O)N2CCC(N3CCN(C)CC3)CC2)ccc1Nc1ncc2c(n1)N(C)c1ccccc1C(=O)N2C the AC50 [5] was 16.6 µM (active), the AC50 [6] was 16.6 µM (active) and the AC50 [8] was 18.6 µM (active). The IC50 [9] was 20.9 µM (active).
With CC(C)(C)c1nc(-c2cccc(NS(=O)(=O)c3c(F)cccc3F)c2F)c(-c2ccnc(N)n2)s1 the outcome [5] was “inactive”, the outcome [13] was “inactive” and the outcome [8] was “inactive”. The outcome [9] was “inactive”, the fold change [10, 14] was 1 (inactive) and the fold change [10, 15] was 0.762. For the same molecule, the cell count [10, 16] was 8520, the cell count [10, 17] was 8520 and the z-score [11, 18] was -0.255 (inactive). It also gave a z-score [11, 19] of 0.678.
